Most compounds without a hit are left out; they make up all but 1.8% or so of the library.
VLA-4 inh: inhibition in a human VLA-4 binding assay; P13612; VLA-4 expressing cells, ligand binding flow cytometry; inhibition, % (about 7 µM as worked out from the volumes in the protocol); 330,000 compounds, 0.2% hits; AID 2557
HDAC3 inh: human HDAC3 inhibition | O15379 | recombinant HDAC3, fluorogenic peptide/trypsin coupled, fluorescence | 320,000 compounds, 0.15% hits | inhibition, % at 8.3 µM; in the data active means inhibition above about 26%, passing the limit was not always enough
Pemphigus Ab inh: blocks pemphigus antibody binding to human desmoglein-3; 310,000 compounds, 0.48% hits; AID 588358; P32926; binding (percent of control), % at 10 µM; DSG3-coupled beads, scFv-anti-DSG3-GFP binding, flow cytometry; active compounds read low;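 active means binding more than 3 SD below its plate's average and above zero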;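 further: hits lower antibody fragment binding to DSG3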
GRK2 inh: inhibitors of human GRK2 displacing RNA aptamer; P25098; bead flow cytometry, FAM-aptamer displacement from GRK2; inhibition of aptamer binding, % at 10 µM; 330,000 compounds, 0.59% hits; AID 488847;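 active means inhibition of aptamer binding above 40%, roughly 3 SD of noise, on plates passing a quality check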;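 further: median bead fluorescence of bound FAM aptamer so fluorescent compounds give negative values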
Target sequence (P25098 whole entry, looked up): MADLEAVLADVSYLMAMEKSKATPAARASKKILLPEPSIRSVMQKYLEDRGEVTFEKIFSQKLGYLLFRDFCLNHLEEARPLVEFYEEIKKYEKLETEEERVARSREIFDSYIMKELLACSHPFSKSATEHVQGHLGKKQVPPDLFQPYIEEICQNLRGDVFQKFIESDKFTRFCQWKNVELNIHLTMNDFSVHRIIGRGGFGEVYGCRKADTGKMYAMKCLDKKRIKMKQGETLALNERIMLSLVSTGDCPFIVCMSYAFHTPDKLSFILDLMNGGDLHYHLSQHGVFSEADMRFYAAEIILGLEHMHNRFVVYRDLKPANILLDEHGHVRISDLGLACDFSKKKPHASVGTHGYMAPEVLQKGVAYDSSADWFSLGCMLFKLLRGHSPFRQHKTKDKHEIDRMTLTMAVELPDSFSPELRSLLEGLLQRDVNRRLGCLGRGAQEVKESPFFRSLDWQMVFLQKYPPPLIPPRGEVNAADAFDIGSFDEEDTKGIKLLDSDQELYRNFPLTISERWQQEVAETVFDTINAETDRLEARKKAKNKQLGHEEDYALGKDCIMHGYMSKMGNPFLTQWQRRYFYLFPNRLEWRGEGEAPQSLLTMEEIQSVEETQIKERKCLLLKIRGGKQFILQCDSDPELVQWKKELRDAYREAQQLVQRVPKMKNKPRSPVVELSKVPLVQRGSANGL
PKD1 inh: PKD1 (human) kinase inhibition; PKD1 kinase fluorescence polarization assay; inhibition, % (no concentration beside the values); 200,000 compounds, 0.056% hits
LANA-H2B inh: blocks KSHV LANA binding to histone H2A/H2B; inhibition, % (test concentration not listed); AID 2629; cell-free LANA-H2A/H2B peptide, fluorescence polarization; Q9QR71; 320,000 compounds, 0.6% hits; in the data active means inhibition mostly above about 10%, no sharp cut-off; inactive means mostly below about 6.7%
VLA-4 mod pick: confirmation of allosteric modulators of human VLA-4 integrin. shares compounds with VLA-4 inh. U937 cells, HUTS-21 LIBS mAb binding, flow cytometry; LDV ligand present at threefold Kd. inhibition, % at 6.7 µM. 1,300 compounds, 2% hits. AID 2813; in the data active means inhibition above about 40%
Hits are given with their value; 0 = inactive; ? = inconclusive; - = no result shown. Unless noted, no stated cut-off is given here; in the data, active means inhibition above about 50%; inactive means the rest.

SMILES | VLA-4 inh | HDAC3 inh | Pemphigus Ab inh | GRK2 inh | PKD1 inh | LANA-H2B inh | VLA-4 mod pick
Cc1ccc(C(=O)Cn2nnc3ccccc32)cc1 | 0 | 0 | 0 | 0 | 0 | 0 | -
Cc1ccc(-c2nnc3ccc(SC(C)C(=O)O)nn23)cc1 (stereo unspecified) | 0 | 0 | 0 | 0 | 0 | 0 | 0
Cc1ccc(C2=[N+]([O-])C3(CCCCC/C3=N\NC(N)=O)N(O)C2(C)C)o1 (stereo unspecified) | 0 | 0 | 0 | 0 | 0 | 0 | -
COCCn1nnnc1C(c1ccc(OC)cc1OC)N1CCN(c2ccccc2F)CC1 (stereo unspecified) | 99 | 0 | - | 0 | 0 | 0 | 0
CC(=O)c1cccc(CN2CCCC(C(=O)Nc3ccc(-c4ccco4)cc3)C2)c1 (stereo unspecified) | 0 | 0 | 0 | 0 | - | 0 | -
CSc1ccc(CN(C)C(=O)C23CC4CC(CC(Cl)(C4)C2)C3)cc1 | 64 | 0 | 0 | 0 | - | 0 | 0
O=C(c1cccc(NC2=NC3CS(=O)(=O)CC3S2)c1)N1CCN(c2ncccn2)CC1 (stereo unspecified) | 0 | 0 | 0 | 0 | - | 0 | 0
S=c1[nH]nc(-c2cc(-c3ccccc3)n[nH]2)n1/N=C/c1cccc(Cl)c1 | 0 | ? | - | 0 | - | 0 | -
Cc1ccc(-c2nc(-c3ccccc3)no2)cc1 | 95 | 0 | 0 | 0 | 0 | 0 | 0
CC(=O)c1ccc(NC(=O)COC(=O)c2ccc(F)cc2F)cc1 | 0 | 0 | 0 | 0 | - | 0 | 0
CCOc1ccc(S(=O)(=O)n2nc(C)c(S(=O)(=O)N3CCOCC3)c2C)cc1 | 100 | 0 | 0 | 0 | - | 0 | 0
CCCNC(=O)Cn1c(=O)oc2cc(S(=O)(=O)N3CCCC3)ccc21 | 57 | 0 | 0 | 0 | - | 0 | 0
CCN(c1ccccc1)S(=O)(=O)c1cccc(C(=O)NCC(c2cccs2)N2CCOCC2)c1 (stereo unspecified) | 0 | 0 | 0 | 0 | - | 0 | -
CN(CC(=O)Nc1ccc(Cl)c(C(F)(F)F)c1)C(=O)C1CSC2(C)CCC(=O)N12 (stereo unspecified) | 0 | 0 | 0 | 0 | - | 0 | -
CCCCNC(=O)/C(C#N)=C/c1ccc(C(=O)OC)cc1 | 0 | 0 | 0 | 0 | 0 | 0 | 0
COc1ccc(N(CC(=O)N2CCN(c3cccc(C)c3C)CC2)S(=O)(=O)c2c(C)noc2C)cc1 | 0 | 0 | 0 | 0 | - | 0 | -
COc1cc2c(cc1OC)C(c1cccc(OC)c1OC)CC(=O)N2 (stereo unspecified) | 0 | 0 | 0 | 0 | 0 | 0 | -
COc1cc(C(=O)NCCC(=O)NCc2c(F)cc(F)cc2F)cc(OC)c1OC | 0 | 0 | 0 | 0 | - | 0 | -
CS(=O)c1nc(-c2ccc(Br)cc2)cc(-c2ccccc2)c1C#N (stereo unspecified) | 59 | 0 | 0 | 0 | 0 | 0 | 41
O=C(CN1CCOCC1)Nc1ccc([N+](=O)[O-])cc1Br | 0 | 0 | 0 | 0 | 0 | 0 | -
C/C(=N\NC(=O)CSCc1cccc(Br)c1)c1ccc([N+](=O)[O-])cc1 | 51 | 0 | - | 0 | 0 | 0 | 0
Cc1nn(C)c(C)c1S(=O)(=O)N(CC(=O)Nc1ccc2c(c1)OCO2)c1ccc(C(C)C)cc1 | 0 | 0 | 0 | 0 | 0 | 0 | 0
O=C1N=c2ccccc2=C1c1sc(=O)[nH]c1O | 0 | 0 | 0 | 0 | - | 0 | -
CCN1CCN(c2nc(Nc3cccc(OC)c3)nc(N)c2[N+](=O)[O-])CC1 | 0 | 0 | 0 | 0 | - | 0 | 0
CCN(CC)c1nc2cc(C)ccc2cc1/C=C(\C#N)C(N)=O | 0 | 0 | 0 | 0 | 0 | 0 | -
SMILES | VLA-4 inh | HDAC3 inh | Pemphigus Ab inh | GRK2 inh | PKD1 inh | LANA-H2B inh | VLA-4 mod pick
COc1ccc(CNC(=O)CSc2ncnc3nc[nH]c23)cc1 | 0 | 0 | 0 | 0 | 0 | 0 | -
O=C(NNc1ccccc1[N+](=O)[O-])Nc1cccc(Cl)c1 | 0 | 0 | 0 | 0 | - | 0 | -
O=C(O)CC1(CC(=O)N2CCOCC2)CCCC1 | 0 | 0 | 0 | 0 | - | 0 | -
CCC(=O)NC(=S)Nc1ccccc1C(=O)NC1CCCCC1 | 0 | 0 | 0 | 0 | 0 | 0 | 0
C=CCn1c(C)cc(C2=NNC(=NC(C)(C)C)SC2)c1C | 0 | 0 | 0 | 0 | 0 | 0 | 0
COc1ccc(C(CC(=O)N2CCCC2)c2c(OC)cc(OC)c3c(-c4ccccc4)cc(=O)oc23)cc1 (stereo unspecified) | 0 | 0 | 0 | 0 | - | 0 | -
CC1CCCC(NC(=O)COC(=O)c2cc(=O)[nH]c3ccccc23)C1C (stereo unspecified) | 0 | 0 | - | 0 | - | 0 | -
CCN(C[C@H]1N[C@@](Cc2ccccc2)(C(=O)OC)[C@H]2C(=O)N(Cc3ccccc3)C(=O)[C@@H]12)S(=O)(=O)c1ccc(C(C)(C)C)cc1 | 0 | 0 | 0 | 0 | - | 67 | 0
NS(=O)(=O)c1cccnc1Nc1ccc(Cl)c(Cl)c1 | 0 | - | 0 | 0 | 0 | - | -
Cc1ccc(S(=O)(=O)NCc2ccccc2)cc1 | 0 | 0 | 0 | - | - | 0 | -
CC(C)CNC(=O)CSc1n[nH]c(=O)n1CCc1ccccc1 | 0 | 0 | 0 | 0 | - | 0 | -
Cc1cc(NC(=O)Cn2c(=O)oc3ccccc32)no1 | 0 | 0 | 0 | 0 | - | 0 | 0
CC(Oc1ccc(Cl)cc1)C(=O)Nc1ccc(S(=O)(=O)Nc2nccs2)cc1 (stereo unspecified) | 0 | 0 | 0 | 0 | - | 0 | -
CCCCN(C(=O)c1ccc(N2CCCC2=O)cc1)c1c(N)n(Cc2ccccc2)c(=O)[nH]c1=O | 0 | 0 | 0 | 0 | - | 0 | -
O=c1c2[nH]c3ccc(F)cc3c2ncn1Cc1ccncc1 | 0 | 0 | 0 | 0 | - | 0 | 0
C=CCC[C@H](Cc1ccc(F)cc1)C(=O)OC[C@@H](C)NC(=O)[C@@H](CC=C)CC(=O)N[C@@H](CO)Cc1ccccc1 | 63 | 0 | 0 | 0 | - | 0 | 0
CSc1ncccc1C(=O)OCC(=O)NC1CC1 | - | - | 0 | - | - | - | -
CC(C)(C)c1ccc(C(=O)NCCCN2CCN(CCCNC(=O)c3ccc(C(C)(C)C)cc3)CC2)cc1 | 0 | 0 | 0 | 0 | 0 | 0 | 0
Cc1ccc(-c2nn3c(C)nnc3c3ccccc23)cc1S(=O)(=O)NC(C)c1ccccc1 (stereo unspecified) | 92 | 0 | 0 | 0 | 0 | 0 | 0
C=CCOc1ccc(C2C(C(=O)c3cccs3)=C(O)C(=O)N2c2nnc(C)s2)cc1 (stereo unspecified) | 0 | 0 | 0 | 0 | 0 | 0 | -
CC(C)(C)NC(=O)NC(=O)CN1CCc2ccccc21 | 0 | 0 | 0 | 0 | 0 | 0 | -
CCn1c(CNC(=O)c2cccc(C)c2)nnc1SCC(=O)N1CCOCC1 | 0 | 0 | 0 | 0 | - | 0 | -
FC(F)(F)c1nnc(-c2ccccc2)nc1Sc1ccc(Cl)cc1 | 72 | 0 | - | 0 | 0 | 0 | 50

Screening data from PubChem.
